Cav3 T inh = blocks human Cav3.2 T-type calcium channel | O95180 | Cav3.2-expressing cells, Fluo-4 calcium fluorescence FDSS; active compounds read low | B-score at 10 µM | 100,000 compounds, 4% hits | AID 449739;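 active means single-dose well whose peak fluorescence ratio is a statistical outlier from its plate by either plate-standardised score or position-corrected B-score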
CYP2C19 activ = cytochrome P450 2C19 (human) activation | AID 1025 | activation factor at 5 µM | P33261 | 96,000 tested, under 10 active | recombinant CYP2C19, luciferin-H EGE luminescence; active compounds read high; 0 = fully inhibited enzyme, 1 = untreated enzyme;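 active means activation factor of at least 2 at 5 µM in the primary screen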
Target sequence (P33261 whole entry, looked up): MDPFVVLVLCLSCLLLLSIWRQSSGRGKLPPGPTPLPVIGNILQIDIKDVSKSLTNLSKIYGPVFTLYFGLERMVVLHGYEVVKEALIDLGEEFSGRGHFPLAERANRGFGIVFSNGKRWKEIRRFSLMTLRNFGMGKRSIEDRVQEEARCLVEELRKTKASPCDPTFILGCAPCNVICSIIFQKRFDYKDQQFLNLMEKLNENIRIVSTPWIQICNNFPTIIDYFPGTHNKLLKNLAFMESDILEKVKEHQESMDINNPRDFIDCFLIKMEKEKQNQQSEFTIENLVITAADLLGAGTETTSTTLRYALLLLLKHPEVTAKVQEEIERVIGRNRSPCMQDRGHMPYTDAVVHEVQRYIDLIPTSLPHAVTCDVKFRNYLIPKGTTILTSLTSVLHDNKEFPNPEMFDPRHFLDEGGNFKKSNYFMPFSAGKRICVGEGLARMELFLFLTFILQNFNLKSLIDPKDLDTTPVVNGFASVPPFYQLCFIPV
CYP2C19 inhib = inhibitors of human CYP2C19; P33261; CYP2C19 Supersomes, luciferin-H EGE luminescence, 30 min; inhibition, % at 5 µM; 96,000 compounds, 21% hits;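 active means CYP2C19 inhibition above a set limit at 5 µM in the primary screen, cut at about 50% in these data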
CYP2C9 act = CYP2C9 (human) activation. P11712. recombinant CYP2C9, luciferin-H conversion, luminescence; active compounds read high; factor 1 = untreated enzyme, 0 = blocked. activation factor at 5 µM. AID 1024. 96,000 compounds, 1.4% hits;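 active means activation factor of 2 or more for CYP2C9 at a 5 µM dose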
CYP2C9 inh = blocks human cytochrome P450 2C9. CYP2C9 Supersomes, luciferin-H conversion, luminescence. 96,000 compounds, 20% hits. P11712. inhibition, % at 5 µM;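 active means blocking of liver enzyme CYP2C9 beyond about 50% at 5 µM, limit read from the data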
Hits are given with their value; - = inactive; . = no result shown. Hits are enriched below; roughly 27% of the tested compounds scored in any of these assays.

SMILES	Cav3 T inh	CYP2C19 activ	CYP2C19 inhib	CYP2C9 act	CYP2C9 inh
CSc1ncc(Cl)c(C(=O)C(C#N)c2nc3c(C)cc(C)cc3c(=O)[nH]2)n1 (stereo unspecified)	-7.05	.	.	.	.
CCOC(=O)c1sc2nc(CC(=O)OC)nc(NCCN(CC)CC)c2c1C	-	-	-	-	-
CCCNC(=O)C(=O)NCCC1=CCCCC1	-	-	54.4	-	-
CC(=O)c1c(C)nn(CC(O)Cn2c3c(c4cc(C)ccc42)CCCC3=O)c1C (stereo unspecified)	-	-	54.3	-	66.9
CCOc1ccccc1OCCn1ncc2ccc(OC)c(OC)c2c1=O	-	-	57.9	-	-
CCOC(=O)N1CCN(C(=O)COc2cc(=O)n(CC)c3ccccc23)CC1	-	-	-	-	-
CC(C)(C)NC(=O)CSc1nnc(-c2ccncc2)n1Cc1ccccc1	-	-	80	-	50
Cc1occc1C(=O)Nc1cc(C(F)(F)F)ccc1Cl	-	-	-	-	-
Cc1cc(C)cc(N2CCN(C(=O)N3CCOCC3)CC2)c1	-	-	-	-	-
CCC(=O)Nc1cccc(C(=O)OCC(=O)c2ccccc2Cl)c1	-	-	-	3.4	-
C=CCn1c(SCC(=O)NCC2CCCO2)nc2scc(-c3ccco3)c2c1=O (stereo unspecified)	-	-	78	-	81
O=C1CSC(c2ccccc2)N1c1nnc(C23CC4CC(CC(C4)C2)C3)s1 (stereo unspecified)	-	-	-	-	-
Cc1cccc(OCc2nnc(SCC(=O)N(C(C)C)C(C)C)n2Cc2ccco2)c1C	-6.6	-	54	-	-
CC(C)c1cc(C(C)C)c(S(=O)(=O)N2c3ccccc3[C@]3(Br)C[C@H]4C(=O)N[C@@H](Cc5ccccc5)C(=O)N4[C@H]23)c(C(C)C)c1	-	.	.	.	.
COc1ccc(-c2nnc(SCc3nnc(-c4ccc(Cl)cc4)o3)n2-c2ccccc2)cc1	-8.43	-	-	-	54.4
Cc1ccccc1S(=O)(=O)Nc1nc2ccccc2nc1NCCO	-	-	-	-	100
C/C(N)=C(/C#N)C(=O)COC(=O)c1cc(C)n(-c2ccc(F)cc2)c1C	-	-	59	-	-
COC(=O)CSc1nc2c(c(=O)n(C)c(=O)n2C)n1CCCc1ccccc1	-	-	67	-	85
O=C(COc1ccccc1Cl)NC(=S)N1CCc2ccccc21	-	-	-	-	-
Cc1ccc(OCCCC(=O)N2CCOCC2)cc1	-	-	75.2	-	-
CC(=O)N1CCN(C2c3cccc4cccc(c34)C2NS(=O)(=O)c2ccccc2)CC1 (stereo unspecified)	-	-	73.9	-	68.0
O=C(CSCc1ccc(Cl)cc1)c1ccco1	-	-	73	-	58
Cc1cccc2cc(CN(Cc3ccc(F)cc3)C(=O)N3CCOCC3)c3nnnn3c12	-	-	-	-	-
CN(/C(=N\S(=O)(=O)c1ccccc1)C(F)(F)F)c1ccccc1	.	-	-	-	-
NC(=O)C1(N2CCCCC2)CCN(S(=O)(=O)c2cc(Cl)ccc2Cl)CC1	-	-	90	2.7	-
SMILES	Cav3 T inh	CYP2C19 activ	CYP2C19 inhib	CYP2C9 act	CYP2C9 inh
COc1ccc(CCNC(=O)C2CCN(S(=O)(=O)c3cccc4nonc34)CC2)cc1OC	.	-	-	-	-
COCCOC(=O)c1c(C)nc(SCC(=O)Nc2cccc3ccccc23)c(C#N)c1-c1ccco1	-	-	-	-	94
CS(=O)(=O)N(CCc1ccccc1)CC(N)=O	-	-	-	-	-
O=C(O)CC(C(=O)Nc1cccc(C(F)(F)F)c1)C1CCCO1 (stereo unspecified)	-	-	-	-	-
CCC(CC)c1nnc(NC(=O)c2ccc3ccccc3n2)s1	-	.	.	.	.
Cc1ccc(NS(=O)(=O)c2ccc(CCC(=O)NCCO)cc2)cc1	-	-	58	-	85
CN(C)c1nc(C(=O)Nc2ccccc2)nc(N(C)C)n1	-	-	-	-	-
Cc1nn2c(-c3ccc(Cl)cc3)ccnc2c1-c1ccccc1	-	-	-	-	-
Cc1nnc(SC(C)C(=O)Nc2ccc3c(c2)OCCO3)s1 (stereo unspecified)	-	-	-	-	-
O=C(Nc1nnc(SCc2ccc(F)cc2)s1)C1Cc2ccccc2CN1C(=O)c1ccco1 (stereo unspecified)	-5.7	-	-	-	-
O=C(Nc1ccc(Cl)cc1)N1CCC(c2nc(-c3ccccc3Cl)no2)CC1	-	-	-	-	-
O=C(CCN1C(=O)c2ccccc2C1=O)NCCC1=CCCCC1	-	.	.	.	.
O=C(Nc1ccc(CN2CCOCC2)cc1)c1ccc(-c2cc(Cl)ccc2Cl)o1	-	-	55	-	65
CCC(=O)N(CC)C1=C(O)c2ccccc2C(=O)C1=O	-	-	-	-	-

High-throughput results as filed in PubChem.
